Screening results deposited in PubChem by National Center for Advancing Translational Sciences (NCATS).
SW480 rereplic = induces DNA re-replication in SW480 colon adenocarcinoma cells. SW480 DNA re-replication, Hoechst DNA content imaging, 48 h. Potency, µM (series often up to 46.1 µM), for the others: at the highest dose re-replication activation, hits mostly activators. 340,000 tested, 1.8% active; further: potency means the concentration at half of the fitted maximal effect; % of control where 0% means no effect; nearly all actives have a fitted effect of over 55% in size
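Per well, 250 cells were exposed to pinned compound for 48 hr. Nuclear DNA was visualised with Hoechst (40 min, 37 C) and total object intensity recorded by fluorescence scanning.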
IL1B secr inh = inhibitors of inflammasome signaling (IL-1 beta secretion) | THP-1 LPS/ATP IL-1B secretion, AlphaLISA, 16 h; stronger effect = lower value | activity change, % at 57.5 µM | 360,000 tested, 4.7% active; in the data active means activity change below about -50%; inconclusive means mostly about -30% to -49%; further: on the % scale 0 is the no-effect control and ±100 the full control effect
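THP-1 cells pretreated 1 hr with compounds (up to 57.5 uM final), then stimulated with LPS (250 ng/mL final) plus ATP (1.25 mM final); secreted IL-1B measured by AlphaLISA after 16 hr, decreased signal indicating inhibition.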
MCF10A rerep = induces DNA re-replication in MCF 10a normal breast cells. MCF 10A DNA re-replication, Hoechst nuclear intensity, 48 h. Potency, µM (titrated, usually from 46.1 µM), for inactives: at the highest dose activity, positive = re-replication, actives largely listed as activators. 350,000 tested, 2.9% active. AID 624296; further: potency means the concentration at half of the fitted maximal effect; % of control where 0% means no effect; nearly all actives have a fitted effect of over 50% in size
Vif-A3F inh = Vif-A3F binding inhibition | 390,000 tested, 0.2% active | AID 602313 | Potency, µM (doses to about 46.1 µM), without a hit: at the highest dose activity, negative = active | HeLa A3F-eYFP + Vif (tagged APOBEC3F with the HIV-1 protein that degrades it), YFP fluorescence increase; further: potency means the concentration at half of the fitted maximal effect; % of control where 0% means no effect; nearly all actives have a fitted effect of over 65% in size
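Fluorescence increase (Ex 488/Em 500-530) after overnight compound treatment at 37 deg C flags inhibition of Vif-driven A3F-eYFP loss in stable HeLa A3F-eYFP/Vif cells seeded overnight beforehand.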
Vif-A3G inh = Vif-A3G binding inhibition; Q9HC16; HeLa A3G-eYFP + Vif (tagged APOBEC3G with the HIV-1 protein that degrades it), YFP fluorescence, overnight; Potency, µM (titrated, usually from 46.1 µM), inactives show at the top dose activity, negative = active, actives largely listed as inhibitors; 410,000 tested, 0.076% active; AID 602310; further: potency means the concentration at half of the fitted maximal effect; on the % scale 0 is the no-effect control and ±100 the full control effect; nearly all actives have a fitted effect of over 60% in size
Target sequence (Q9HC16 whole entry, looked up): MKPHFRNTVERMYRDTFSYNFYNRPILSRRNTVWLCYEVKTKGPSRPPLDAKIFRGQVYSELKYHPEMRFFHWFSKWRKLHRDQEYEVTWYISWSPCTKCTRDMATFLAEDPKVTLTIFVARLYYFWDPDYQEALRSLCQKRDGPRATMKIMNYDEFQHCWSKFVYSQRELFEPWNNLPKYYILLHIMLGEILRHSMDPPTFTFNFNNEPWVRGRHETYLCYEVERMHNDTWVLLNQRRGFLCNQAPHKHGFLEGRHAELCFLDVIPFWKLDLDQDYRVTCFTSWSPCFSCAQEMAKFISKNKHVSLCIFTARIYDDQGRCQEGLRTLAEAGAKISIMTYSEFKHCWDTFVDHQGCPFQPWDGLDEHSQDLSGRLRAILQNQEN
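HeLa cells stably expressing Vif and C-terminally eYFP-tagged A3G, seeded overnight at 37 deg C, then exposed to compound by pintool overnight at 37 deg C. Rise in yellow fluorescence (Ex 488/Em 500-530, Acumen) marks blocked Vif-driven A3G degradation.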
Giardia killer = kills Giardia lamblia; 340,000 tested, 0.15% active; AID 540267; activity change, % at 7.66 µM, hits read low; Giardia lamblia trophozoite viability; in the data active means activity change below about -80%; inconclusive means between about -30% and that limit;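 further: parasites exposed to compound for two days anaerobically before the ATP read; on the % scale 0 is the no-effect control and ±100 the full control effect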
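Giardia trophozoites, 100 cells per well, were exposed to compounds for 48 hrs at 37 deg C under anaerobic conditions; viability was then read as ATP content by bioluminescence after 15-30 min at room temperature.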
* hit, by the source's call; ? = inconclusive; / = no result given; [ ] = another dose, or the depositor's remark. Compounds with a hit are over-represented: about 6.9% of the library has one in this group of screens. Unless noted, the call rests on the fitted dose curve; in most records, active means well fitted curve in the direction sought with a large enough effect; inconclusive means small, poorly fitted or top-dose-only effect, or another doubt; inactive means no such curve, though single readings can be large; an effect the other way counts as inactive or inconclusive.

SMILES	SW480 rereplic	IL1B secr inh	MCF10A rerep	Vif-A3F inh	Vif-A3G inh	Giardia killer
CCOc1cc(C(=S)N2CCC(O)CC2)ccc1OS(=O)(=O)c1ccc(Br)cc1	-1%	-82*	-2%	-2%	-1%	0
COc1ccc(-c2sc3cc(OC)c(OC)cc3c2C#CCO)cc1	3.3µM*	-23	7%	-3%	-3%	-15
Cn1c(CCCOc2ccc(Cl)cc2Cl)nnc1SCC(=O)Nc1ccc(F)c(Cl)c1	12%	5	23µM*	6%	1%	21
COc1ccc2cc(-c3csc(-c4cccnc4)n3)ccc2c1	16%	26	15µM*	-16%	-8%	-14
O=C(CC1C(=O)OCCN1Cc1ccccc1)Nc1cccc(Cl)c1 (centres undefined)	/	/	/	0%	1%	/
S=c1[nH]nc(COc2ccccc2)n1/N=C/C(Cl)=C/c1ccccc1	?	-91*	?	-15%	?	8
Clc1ccc(CN2CCCCCC2)cc1	-3%	-1	8%	6%	-1%	-15
CCOc1cccc2cc(C(=O)NCc3ccccc3)c(=N)oc12	6%	-28	0%	?	0%	31
CC(C)c1ccc(/C=N/n2c(COc3ccccc3)n[nH]c2=S)cc1	8%	-19	21µM*	18%	-10%	-1
C/C(=N\Nc1nc(C)cc(-c2ccccc2)n1)c1ccc(O)cc1	?	-74*	0%	-1%	-2%	-9
COc1ccc(-c2cn(Cc3ccc(C(=O)c4ccccc4)cc3)nn2)cc1	?	20	2.6µM*	-4%	?	23
CN(C(=O)COC(=O)c1ccccc1Nc1ccccc1)c1c(N)n(Cc2ccccc2)c(=O)[nH]c1=O	10%	-63*	?	2%	-18%	4
CC(=O)N(c1ccccc1C)C1CCCC1	-14%	6	14%	12%	-1%	18
CNC(=S)N(CCc1c(C)[nH]c2ccc(C)cc12)Cc1cc(OC)c(OC)c(OC)c1	?	-9	1%	-3%	-7%	?
O=C(NCCSCc1ccc(Cl)cc1Cl)c1ccc(CN2CCOCC2)cc1	-4%	-51*	?	0%	1%	-13
COC(=O)c1cc(C(=O)OC)n(Cc2ccc(F)cc2)c1C	-1%	31	3%	16%	0%	-21
CC(=O)Nc1ccccc1C	-43%	-1	?	3%	-2%	-1
O=C(CC(CC(=O)c1ccccc1)C(=O)O)c1ccccc1	0%	5	0%	1%	-1%	27
CCOC(=O)[C@]12CCCC=C1N(Cc1ccc(Cl)cc1Cl)C(=O)[C@H](CC(=O)NCC1CCCCC1)C2	/	-62*	/	/	/	/
COc1cccc(CNC(=O)CN2C(=O)CSc3ccc(S(=O)(=O)N(C)C)cc32)c1	/	/	/	-5%	5%	/
COc1ccc(-c2nc3cc(NC(=O)Cc4ccc(Cl)cc4)ccc3o2)cc1OC	/	/	/	1%	-15%	/
CN1CCN(C(=O)c2ccc(S(=O)(=O)N(C)c3ccccc3)cc2)CC1	/	-6	/	0%	-5%	/
Cc1cc(C)n2c(SC/C(O)=C(\C#N)c3nc4ccccc4[nH]3)nnc2n1	?	6	2%	?	-1%	39
Cc1ccc(C)c(S(=O)(=O)N2CCCCC2CCNC(=O)C(=O)NCc2ccccn2)c1 (centres undefined)	-9%	-1	3%	-14%	-1%	11
Cc1c(C(=O)Nc2cccc(-c3nc4ccccc4s3)c2)oc2ccccc12	/	/	/	-5%	1%	/
SMILES	SW480 rereplic	IL1B secr inh	MCF10A rerep	Vif-A3F inh	Vif-A3G inh	Giardia killer
COc1ccc(NC(=O)CSc2nc3sc(C)c(C)c3c(=O)n2Cc2ccco2)cc1	?	9	15µM*	-12%	-2%	2
Cc1cc(C)nc(SCNC(=O)c2ccccc2)n1	5.8µM*	9	?	-3%	-1%	-17
Cc1ccc(NC(=O)CN2C(=O)COc3ccc(S(=O)(=O)N4CCCCC4)cc32)cc1N(C)C	/	/	/	-2%	-2%	/
CC(=O)Nc1ccc(N2CCCCC2)c(C(=O)Nc2cccc(C)c2)c1	4%	-6	?	7%	2%	-12
Nc1cc(N)cc(N)c1	/	/	/	/	2%	/
Nc1nc(N2CCN(C(=O)c3ccco3)CC2)nc2ccc(Br)cc12	-82%	-51*	?	19%	12%	3
COc1ccc(-c2c(-c3ccc(OCC(=O)NN)cc3O)n[nH]c2C(F)(F)F)cc1	?	-29	23µM*	-10%	-4%	-2
CC(C)(C)C1CCc2c(sc(NC(=O)C3CCCO3)c2C(N)=O)C1 (centres undefined)	?	-9	18µM*	-5%	2%	1
COc1ccccc1CNC(=O)c1cnc2sc(N3CCCCC3)nn2c1=O	/	/	/	-3%	0%	/
N#C/C(=C\c1cn[nH]c1-c1ccc(Cl)cc1)C(=O)NCc1ccccc1	0%	-58*	?	-11%	-9%	-22
COc1ccc(C2=NN(c3ccccc3)C(c3ccc(OC)c(OC)c3)C2)cc1 (centres undefined)	15µM*	0	?	3%	0%	0
COc1ccc2sc(N(CCN(C)C)C(=O)/C=C/c3cccs3)nc2c1	-9%	-95*	?	3%	-9%	20
CCCCOc1ccccc1C(=O)N(Cc1cccc(F)c1)C1CCS(=O)(=O)C1 (centres undefined)	/	/	/	1%	-2%	/
O=C(OCC1CCCO1)c1ccc2c(c1)N(Cc1cccc(Cl)c1)C(=O)c1ccccc1S2(=O)=O (centres undefined)	/	/	/	-2%	1%	/
O=[N+]([O-])c1cccc(/C=N/Nc2nc(N3CCOCC3)nc(N3CCOCC3)n2)c1	0%	-1	1%	0%	0%	5
O=C(/C=C/c1ccc2c(c1)OCO2)NCCSCc1ccc(Cl)cc1Cl	-2%	-74*	?	9%	3%	-12
COCCCN1C(=O)c2oc3ccccc3c(=O)c2C12C(=O)N(C)c1ccccc12 (centres undefined)	/	/	/	4%	4%	/
CC(C)CC(=O)Nc1ccc(S(=O)(=O)N2CCCC2)cc1	-8%	0	0%	1%	1%	3
O=C(CCl)N1c2ccccc2Oc2ccc3ccccc3c21	5.8µM*	?	18µM*	?	?	3
CCCC(=O)Nc1sc(C)c(C)c1C(=O)Nc1cccc(C)c1	-13%	-59*	6%	-11%	-6%	1
O=C(/C=C/c1ccc2c(c1)OCO2)NCCSCc1cccc(Cl)c1	3%	-7	?	1%	-3%	6
